Bioassay records as filed in PubChem BioAssay.
This is a sample that favours compounds with a hit; in the whole collection about 2.3% have one here.
V-ATPase pHluor – regulators of yeast V-ATPase proton transport; S. cerevisiae, pHLuorin cytosolic pH fluorescence; response, % at 10 µM; 0.37% of 350,000 active; AID 504577; in the data active = response mostly above about 7.3%, no sharp cut-off; inactive = mostly below about 5.4%; note: actives read high
ADAM10 inh – inhibits human ADAM10. O14672. recombinant ADAM10, EDANS/DABCYL FRET peptide cleavage, 3 h. inhibition, % at 7 µM. 0.62% of 370,000 active;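 active = inhibition above a per-campaign cutoff equal to the mean of compounds falling between control-based bounds plus 3 SD, cut at about 20% in these data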
KLK7 zymogen act – activators of human kallikrein-7 zymogen. activation, % at 7 µM. 0.9% of 370,000 active. purified proKLK7, EDANS-DABCYL substrate fluorescence; 100% is mature enzyme control, 0% vehicle. P49862;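 active = activation above the mean of all tested compounds plus 3 SD, computed per campaign excluding outliers beyond control limits, cut at about 13% in these data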
Target sequence (P49862 whole entry, looked up): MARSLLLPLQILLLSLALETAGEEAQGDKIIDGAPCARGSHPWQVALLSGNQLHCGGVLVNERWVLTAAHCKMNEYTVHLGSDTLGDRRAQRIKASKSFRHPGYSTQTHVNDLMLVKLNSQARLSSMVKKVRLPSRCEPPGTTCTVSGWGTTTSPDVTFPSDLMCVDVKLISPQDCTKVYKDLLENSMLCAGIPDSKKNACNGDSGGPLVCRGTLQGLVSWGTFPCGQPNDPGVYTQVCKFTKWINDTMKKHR
ADAM17 inh – inhibitors of human ADAM17 | inhibition, % at 6.95 µM | 0.83% of 370,000 active | P78536 | AID 720648 | recombinant ADAM17, EDANS/DABCYL FRET peptide cleavage;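 active = inhibition above the mean of compounds lying between control limits plus 3 SD, set per campaign, cut at about 8.5% in these data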
ADAM10 confirm – human ADAM10 inhibition, confirmation; shares compounds with ADAM10 inh; ADAM10 QFRET peptide cleavage, EDANS fluorescence; inhibition, % at 6.95 µM; 1% of 2,100 active;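 active = inhibition above about 20% chosen separately for each screening run, limit read from the data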
ADAM17 ctr – ADAM17 inhibition, counter-screen for ADAM10 exosite hits | ADAM17 QFRET peptide cleavage, EDANS fluorescence | inhibition, % at 6.95 µM | 0.5% of 2,100 active | shares compounds with ADAM10 inh;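 active = mean triplicate inhibition above the solvent-only control wells' mean plus 3 SD, cut at about 12% in these data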
ADAM10 counter – inhibits human ADAM10 in ADAM17 exosite counter-screen; recombinant ADAM10, EDANS/DABCYL FRET peptide cleavage, 3 h; inhibition, % at 6.95 µM; 47% of 2,900 active; AID 743256; shares compounds with ADAM17 inh;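 active = mean inhibition over the triplicate runs exceeds the activity threshold set in the earlier primary screen, cut at about 20% in these data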
ADAM17 confirm – confirmation of inhibitors of human ADAM17 | 65% of 2,900 active | shares compounds with ADAM17 inh | recombinant ADAM17, EDANS/DABCYL QFRET peptide cleavage | inhibition, % at 6.95 µM | AID 743257;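 active = mean inhibition across replicates above the hit cutoff set in the primary screen, cut at about 8.5% in these data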
Numbers stand for hits; i = inactive; nt = not tested or not shown.

SMILES | V-ATPase pHluor | ADAM10 inh | KLK7 zymogen act | ADAM17 inh | ADAM10 confirm | ADAM17 ctr | ADAM10 counter | ADAM17 confirm
COc1ccc(OC)c(/C=N/NC(=O)C(=O)N/N=C/c2cc(OC)ccc2OC)c1 | i | i | i | i | nt | nt | nt | nt
Cc1ccc(C(=O)N2CCN(C3c4cccc5cccc(c45)C3NS(=O)(=O)c3ccccc3)CC2)cc1 (stereo not given) | i | 24 | i | 11 | i | i | i | 12
Cc1nn(Cc2ccccc2Cl)c2sc(C(=O)NCc3ccc4c(c3)OCO4)cc12 | nt | 23.4 | i | 11.7 | i | i | i | 12.0
c1coc(-c2nc3c4ccccc4ccn3c2Cc2ccsc2)c1 | nt | i | i | i | nt | nt | nt | nt
COc1ccc(NC(=S)Nc2nc(CC(=O)Nc3ccccc3OC)cs2)cc1 | i | 24.2 | i | 9.3 | i | i | i | 13.9
Nc1[nH]c(C(=O)c2ccc(Br)cc2)c(-c2ccc(Cl)cc2)c1C(=O)NCCc1c[nH]c2ccccc12 | nt | i | i | i | nt | nt | nt | nt
CC(C)C[C@H](NC(=O)c1nc[nH]c1C(=O)NCC(=O)OC(C)(C)C)C(=O)OC(C)(C)C | i | 26 | i | 13 | i | i | 30 | 15
Cc1cc(C)c2c(c1)OC(O)(C(F)F)CC2=O (stereo not given) | i | i | i | i | nt | nt | nt | nt
CC(C)=C[C@H]1C[C@H](C)[C@H]2CC[C@H](C)c3c(O[C@@H]4OC[C@@H](O)[C@H](O)C4O)c(O)c(C)c1c32 (stereo not given in full) | i | 30.3 | i | 21.1 | i | i | i | 9.1
Cc1cc(C)c(C#N)c(SCC(=O)OC2CCCCC2)n1 | i | i | i | i | nt | nt | nt | nt
CNC(=O)/C(C#N)=C/c1c(N2CCN(c3cccc(Cl)c3)CC2)nc2c(C)cccn2c1=O | i | i | i | i | nt | nt | nt | nt
c1ccc(Cc2cnc(N3CCN(Cc4cccc(-c5ccsc5)n4)CC3)nc2)cc1 | nt | i | i | i | nt | nt | nt | nt
OC(CNCC(c1ccc(Cl)cc1Cl)c1c[nH]c2ccccc12)c1ccccc1 (stereo not given) | i | 26 | i | 12 | i | i | 37 | 17
CC(C)C[C@H](NC(=O)c1nc[nH]c1C(=O)NCC(=O)OCc1ccccc1)C(=O)OC(C)(C)C | i | 23 | i | 8.9 | i | i | 33 | 16
CC(C)C[C@H](NC(=O)c1[nH]cnc1C(=O)N[C@@H](C)C(=O)OCc1ccccc1)C(=O)OC(C)(C)C | i | 29 | i | 14 | i | i | 39 | 21
Cc1ccc(Cn2nnc3c(=O)[nH]c(C4CCN(S(=O)(=O)c5cc(C)ccc5C)CC4)nc32)cc1 | i | 43.1 | i | 15.0 | i | i | 24.8 | 11.5
CC(OC(=O)c1cccc(S(=O)(=O)Nc2cccc(C(F)(F)F)c2)c1)C(=O)Nc1ccc2c(c1)OCCO2 (stereo not given) | i | 28 | i | 9.2 | i | i | 28 | 14
O=C1COc2ccccc2C(c2nnnn2Cc2ccccc2)N1Cc1cccs1 (stereo not given) | nt | i | i | i | nt | nt | nt | nt
COc1cc2oc(=O)c(Br)c(C)c2c(OC)c1OC | i | i | i | i | nt | nt | nt | nt
O=C1/C(=C\c2ccc(O)c(O)c2)SC(=S)N1Cc1ccccc1 | i | 23.0 | i | 8.9 | i | i | 35.6 | 20.9
COc1cc(/C=C/C(=O)c2ccc(NS(=O)(=O)c3ccc(C)cc3)cc2)ccc1OC(F)F | i | i | i | i | nt | nt | nt | nt
CS(=O)(=O)N1CCC(C(=O)NCC2COc3ccccc3O2)CC1 (stereo not given) | nt | i | i | i | nt | nt | nt | nt
Cc1ccc(C(C(=O)NC2CCCCC2)N(Cc2ccccc2)C(=O)Cc2c[nH]c3ccccc23)o1 (stereo not given) | i | 20.2 | i | 15.0 | i | i | i | 12.1
Cc1ccc(NC(=S)NNC(=O)CSc2nc3sc4c(c3c(=O)n2-c2ccccc2)CCCC4)cc1 | nt | i | i | i | nt | nt | nt | nt
COc1cccc(CN(C(=O)Cc2c[nH]c3ccccc23)C(C(=O)NC2CCCCC2)c2ccc(C)o2)c1 (stereo not given) | i | 21.8 | i | 11.2 | i | i | 32.6 | 16.4
CCOC(=O)C1CCN(c2cc3c(cc2NC(=O)c2ccccc2Br)n(C)c(=O)n3C)CC1 | i | i | i | i | nt | nt | nt | nt
